Test results: PubChem BioAssay
Results filed as inconclusive are left out. The source made the active and inactive calls.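 The calls were made as follows, unless noted: active = viability at or below 30% in both replicate assays; inconclusive = viability at or below 30% in just one of the two assays; inactive = the rest.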

Tests used:
[1] = reducers of endogenous Her2 protein level, primary screen, SKBR3 breast tumor cells, AlphaScreen, ATP viability (AID 461;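 active = Her2 level under about 52% in both replicate screens, with viability over 70% of control, limit read from the data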;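 as to Her2 level: lower value means less Her2 protein in the cells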;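 as to viability: percent of carrier control wells set as 100% viability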); settings: 18-24 h, measured here: SKBR3 viability, ATP luminescence, at 10 µM
[2] = biological target: Receptor tyrosine-protein kinase erbB-2 (Homo sapiens) (UniProt P04626); assay: as above; settings: 18-24 h, at 10 µM, stronger effect = lower value
Chain of Receptor tyrosine-protein kinase erbB-2 (Homo sapiens) (P04626 whole entry, looked up): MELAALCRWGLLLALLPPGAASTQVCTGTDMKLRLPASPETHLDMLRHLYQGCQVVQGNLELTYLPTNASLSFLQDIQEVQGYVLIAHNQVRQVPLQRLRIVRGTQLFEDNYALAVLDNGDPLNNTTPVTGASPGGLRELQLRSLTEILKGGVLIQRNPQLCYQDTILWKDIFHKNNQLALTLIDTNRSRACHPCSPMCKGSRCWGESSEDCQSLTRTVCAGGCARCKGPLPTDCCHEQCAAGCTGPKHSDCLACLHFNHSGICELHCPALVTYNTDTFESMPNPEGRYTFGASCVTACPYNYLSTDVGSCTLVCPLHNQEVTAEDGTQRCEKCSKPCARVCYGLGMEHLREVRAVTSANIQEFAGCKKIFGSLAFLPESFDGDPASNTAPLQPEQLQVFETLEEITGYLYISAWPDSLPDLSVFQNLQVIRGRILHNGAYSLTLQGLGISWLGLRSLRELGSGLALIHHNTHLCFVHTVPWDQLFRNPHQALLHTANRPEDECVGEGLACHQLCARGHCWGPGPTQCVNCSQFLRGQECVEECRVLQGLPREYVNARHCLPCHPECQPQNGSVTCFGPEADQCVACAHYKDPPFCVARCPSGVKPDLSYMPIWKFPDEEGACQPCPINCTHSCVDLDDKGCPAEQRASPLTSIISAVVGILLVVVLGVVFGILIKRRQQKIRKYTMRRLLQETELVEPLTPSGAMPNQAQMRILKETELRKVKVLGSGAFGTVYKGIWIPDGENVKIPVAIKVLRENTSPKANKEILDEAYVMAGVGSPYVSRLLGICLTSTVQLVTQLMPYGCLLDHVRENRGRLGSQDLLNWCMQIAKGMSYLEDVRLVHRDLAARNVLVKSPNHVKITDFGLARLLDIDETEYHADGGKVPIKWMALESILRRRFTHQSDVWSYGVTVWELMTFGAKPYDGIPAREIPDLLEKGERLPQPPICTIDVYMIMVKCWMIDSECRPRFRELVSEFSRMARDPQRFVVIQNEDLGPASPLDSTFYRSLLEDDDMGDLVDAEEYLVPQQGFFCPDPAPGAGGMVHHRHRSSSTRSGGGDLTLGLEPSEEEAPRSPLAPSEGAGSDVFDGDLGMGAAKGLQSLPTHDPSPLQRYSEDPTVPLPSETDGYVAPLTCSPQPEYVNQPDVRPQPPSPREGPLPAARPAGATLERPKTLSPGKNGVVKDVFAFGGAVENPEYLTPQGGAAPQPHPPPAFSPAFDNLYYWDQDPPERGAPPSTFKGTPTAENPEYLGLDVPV

[3] = SK-BR-3 cell growth inhibitors, pilot screen, 24 h, human (AID 572;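 active = viability at or below 10% of carrier control in both of two separate runs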;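 also: compound exposure lasted between 18 and 24 h rather than exactly 24 h; 100% = carrier-treated control wells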); settings: SK-BR-3 viability, CellTiter-Glo luminescence, at 10 µM, stronger effect = lower value
[4] = HUVEC growth inhibition – cell-based, human, primary screen (AID 575); settings: HUVEC proliferation, CellTiter-Glo luminescence, 72 h; at 10 µM; stronger effect = lower value;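 also: 100% = median of untreated cell wells with 0.1% DMSO on each plate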
[5] = growth inhibitors of H69AR lung tumor, primary screen, human, duplicate replicates (AID 580;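 active = viability at or under a set limit in both replicates, limit being median viability minus 3 SD, cut at about 48% in these data, passing the limit was not always enough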;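 also: 100% = mean luminescence of untreated wells and 0% = no signal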); settings: H69AR lung tumor cells viability, ATP luminescence, 72 h; at 10 µM; stronger effect = lower value
[6] = reversal of MRP1-mediated doxorubicin resistance, pilot screen, H69AR cells, doxorubicin co-treatment (AID 601;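 active = viability loss from added drug above about 55%, and viability with drug at most 40%, in both replicates, limit read from the data, passing the limit was not always enough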); settings: CellTiter-Glo, 72 h, at 10 µM; for differential viability (reversal): stronger effect = higher value
[7] = 384-well plate pilot, post-Golgi transport modulator project, inhibition of yeast transport mutant growth (AID 636; in the data active = inhibition above about 31%); settings: absorbance 615 nm, about 18 h, stronger effect = higher value
[8] = growth suppression of yeast trafficking mutant, preliminary HTS, modulators of trafficking downstream of Golgi apparatus project, 1536-format plate, OD 615 nm (AID 637; in the data active = inhibition above about 30%); settings: yeast transport mutant growth, absorbance 615 nm, 18 h; stronger effect = higher value
[9] = OD615 S. cerevisiae growth inhibition, permissive medium, pilot counter-assay, permissive growth control for S. cerevisiae lifespan shortening project (AID 705;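 active = growth inhibition above 25% in both replicates, a cutoff set 3 SD above the mean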); settings: OD615, 24 h, at 10 µM, stronger effect = higher value
[10] = Restrictive medium S. cerevisiae growth inhibition, OD615, pilot screen of yeast lifespan reduction project, restrictive growth control (AID 706;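 active = growth inhibition above a set limit, 3 SD over mean compound inhibition, in both replicates, cut at about 43% in these data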;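 also: modified DeaD lifespan yeast strain shifted to restrictive glucose medium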); settings: OD615, 48 h, at 10 µM, stronger effect = higher value
[11] = viability gain of MRP-1-high H69AR cells under doxorubicin, pilot screen, MRP-1 activator project, CellTiter-Glo, duplicate (AID 807;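 active = viability increase at or above a cutoff of the median across tested compounds plus 3 SD, cut at about 8.5% in these data, passing the limit was not always enough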;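 also: compound pretreatment 18-22 h then 72 h combined with doxorubicin; 0% = doxorubicin alone and 100% = vehicle without doxorubicin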); settings: H69AR viability with doxorubicin, CellTiter-Glo luminescence; at 10 µM; stronger effect = higher value
[12] = growth suppression of beta-catenin knockout HCT116, pilot screen, human colon tumor cells (AID 823;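 active = cell viability at or below a set limit in both duplicate runs, the limit being the all-compound median minus 4 SD, cut at about 23% in these data, passing the limit was not always enough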;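 also: 0% = wells killed by 20 µM Hyamine and 100% = untreated DMSO cell wells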); settings: CellTiter-Glo, 60 h, at 10 µM, stronger effect = lower value
[13] = growth suppression of PTEN-deleted HCT116, pilot screen, cell-based, HCT116 clonal line, CellTiter-Glo (AID 824;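 active = viability at or below 27.92% in each of two runs, the all-compound median minus 4 SD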;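 also: 0% = 20 µM Hyamine control and 100% = vehicle cell control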); settings: 60 h, at 10 µM, stronger effect = lower value
[14] = inhibitors of the yeast RAM network, pilot screen, dse1pr::URA3 reporter, 5-FOA selection (AID 869;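 active = inhibition over a set limit, the all-compound mean plus 3 SD, in both replicate runs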;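 also: 0% = DMSO wells with no growth and 100% = 10 µM 1-NA-PP1 with full growth; RAM network block rescues cells from 5-FOA so hits raise OD615 growth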); settings: S. cerevisiae dse1pr::URA3 5-FOA growth, OD615, 2 d; at 10 µM; stronger effect = higher value; strain carries analog-sensitive mutant Cbk1 kinase
[15] = RAM signaling pathway blockade in yeast – S. cerevisiae, Pdr1DBD-CYC8 efflux-inhibited sensitized strain, primary screen (AID 1298;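 active = RAM network inhibition above 8.4% in each of two replicates, 3 SD over the compound average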;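 also: 0% = DMSO untreated cells without growth and 100% = 10 µM 1-NA-PP1 full growth; higher means more yeast growth rescued from 5-FOA killing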); settings: S. cerevisiae cbk1-as DSE1-URA3 strain, 5-FOA growth OD615, 2 d; at 50 µM; stronger effect = higher value
[16] = H69AR cells + 2 uM doxorubicin, measured here: viability with 2 uM doxorubicin, stronger effect = lower value
[17] = H69AR cells, compound alone cytotoxicity

| SMILES | viability [1] [%] | Her2 level [2] | viability [3] | viability [4] | viability [5] | differential viability (reversal) ([6]; H69AR cells + 2 uM doxorubicin) | viability [6, 16] [%] | viability [6, 17] [%] | inhibition [7] | inhibition [8] | growth inhibition [9] | growth inhibition [10] | viability increase [11] | viability [12] | viability [13] | inhibition [14] | RAM network inhibition [15] |
| --- | --- | --- | --- | --- | --- | --- | --- | --- | --- | --- | --- | --- | --- | --- | --- | --- | --- |
| CC(=NCC1CCNCC1)C1=C(O)CC(C)(C)CC1=O | 79 | 95.5% (inactive) | 79% (inactive) | 107% (inactive) | 106% (inactive) | 13.4% (inactive) | 92.4 | 106 | -4.73% (inactive) | 2.3% (inactive) | 10% (inactive) | 5.17% (inactive) | -2.21% (inactive) | 91.2% (inactive) | 97.3% (inactive) | 0.485% (inactive) | -1.02% (inactive) |
| COc1cccc(-c2cc(C(F)(F)F)nc(NCc3ccco3)n2)c1 | 108 | 94.5% (inactive) | 108% (inactive) | 61.6% (inactive) | 95.8% (inactive) | 8.14% (inactive) | 87.7 | 95.8 | -5.27% (inactive) | -1.48% (inactive) | 0.4% (inactive) | 18% (inactive) | -3.81% (inactive) | 70.9% (inactive) | 67.6% (inactive) | 2.38% (inactive) | 8.17% (inactive) |
| Cn1cc(Cl)c(C(=O)N(Cc2ccccc2)c2ccccn2)n1 | 98 | 116% (inactive) | 98% (inactive) | 101% (inactive) | 92.2% (inactive) | -1.01% (inactive) | 93.2 | 92.2 | 1.33% (inactive) | 2.33% (inactive) | -8.19% (inactive) | -1.84% (inactive) | -0.96% (inactive) | 93.3% (inactive) | 94.7% (inactive) | 1.62% (inactive) | 7.22% (inactive) |
| COc1ccc(N2CCN(C(=O)C(C)(C)Oc3ccc(Cl)cc3)CC2)cc1 | 85 | 91.5% (inactive) | 85% (inactive) | 76.9% (inactive) | 68.4% (inactive) | -10.2% (inactive) | 78.6 | 68.4 | -1.07% (inactive) | -2.83% (inactive) | -6.29% (inactive) | 5.29% (inactive) | -4.56% (inactive) | 74.4% (inactive) | 71.7% (inactive) | 1.45% (inactive) | 9.33% (inactive) |
| CCN(CC)Cc1c(C(=O)OC)nnn1-c1nonc1N | 87 | 95.5% (inactive) | 87% (inactive) | 99.6% (inactive) | 106% (inactive) | 13.6% (inactive) | 92.1 | 106 | -7.4% (inactive) | -3.33% (inactive) | -0.575% (inactive) | -3.39% (inactive) | -2.07% (inactive) | 94.2% (inactive) | 102% (inactive) | 0.645% (inactive) | 0.53% (inactive) |
| CCOC(=O)CN1C(=O)C(=O)c2cccc(C)c21 | 80 | 101% (inactive) | 80% (inactive) | 86.5% (inactive) | 76% (inactive) | -0.56% (inactive) | 76.6 | 76 | -1.54% (inactive) | -0.5% (inactive) | 0.235% (inactive) | -4.38% (inactive) | -4.97% (inactive) | 88.4% (inactive) | 92.4% (inactive) | 1.77% (inactive) | 1.05% (inactive) |
| O=C(CN1CCN(Cc2ccccc2F)C1=O)NCc1cccnc1 | 94.5 | 94.5% (inactive) | 94.5% (inactive) | 108% (inactive) | 107% (inactive) | 17% (inactive) | 90.4 | 107 | -3.87% (inactive) | -1.97% (inactive) | 2.81% (inactive) | 6.51% (inactive) | -1.65% (inactive) | 100% (inactive) | 94.6% (inactive) | 0.605% (inactive) | 3.14% (inactive) |
| COC(=O)CCCCCc1ccc(C(C)=O)s1 | 86.5 | 84.5% (inactive) | 86.5% (inactive) | 105% (inactive) | 100% (inactive) | 13.6% (inactive) | 86.5 | 100 | -1.33% (inactive) | -1.61% (inactive) | -3.98% (inactive) | -1.53% (inactive) | 0.73% (inactive) | 96.7% (inactive) | 95% (inactive) | 0.02% (inactive) | 3.12% (inactive) |
| CC1=C(C(=O)Nc2ccccc2)C(c2ccccn2)n2nc(CCCO)nc2N1 (stereo not drawn) | 94.5 | 105% (inactive) | 94.5% (inactive) | 101% (inactive) | 95.6% (inactive) | 1.47% (inactive) | 94.1 | 95.6 | -5.73% (inactive) | -3.33% (inactive) | -14.1% (inactive) | -8.68% (inactive) | -0.39% (inactive) | 96.3% (inactive) | 92.9% (inactive) | 1.56% (inactive) | 5.48% (inactive) |
| Cc1nc2ccccc2c2oc(C(=O)N3CCC(N4CCCCC4)CC3)cc12 | 102 | 104% (inactive) | 102% (inactive) | 75.7% (inactive) | 87.4% (inactive) | 9.3% (inactive) | 78.1 | 87.4 | -2.82% (inactive) | 0.17% (inactive) | -9.32% (inactive) | -4.43% (inactive) | -4.92% (inactive) | 83.9% (inactive) | 79.6% (inactive) | 0.43% (inactive) | 4.3% (inactive) |
| O=C(Cn1ncc2c1-c1ccccc1OC2)Nc1ccc(Cl)cn1 | 91.5 | 95% (inactive) | 91.5% (inactive) | 80.1% (inactive) | 99.3% (inactive) | 7.75% (inactive) | 91.5 | 99.3 | -0.26% (inactive) | -5.5% (inactive) | 1.63% (inactive) | 0.96% (inactive) | -3.35% (inactive) | 95.9% (inactive) | 95.1% (inactive) | 4.09% (inactive) | 0.83% (inactive) |
| O=C(C1CCN(S(=O)(=O)c2cccc3cccnc23)CC1)N1CCN(C2CCCCC2)CC1 | 102 | 102% (inactive) | 102% (inactive) | 99.9% (inactive) | 102% (inactive) | 2.56% (inactive) | 99.2 | 102 | -2.8% (inactive) | -0.49% (inactive) | 6.08% (inactive) | 0.815% (inactive) | -2.03% (inactive) | 97.8% (inactive) | 98.7% (inactive) | 1.12% (inactive) | 7.73% (inactive) |
| CCOC(=O)c1c(C)n(OCc2ccccc2)c2ccc3c(no[n+]3[O-])c12 | 60 | 78.5% (inactive) | 60% (inactive) | 64.8% (inactive) | 52.9% (inactive) | -14.2% (inactive) | 67.1 | 52.9 | -3.24% (inactive) | -2.95% (inactive) | -12.4% (inactive) | -11.1% (inactive) | -3.24% (inactive) | 62.8% (inactive) | 62.9% (inactive) | 1.99% (inactive) | 5.8% (inactive) |
| c1ccc2c(c1)Cc1cc(CN3CCOCC3)ccc1-2 | 85 | 100% (inactive) | 85% (inactive) | 99.7% (inactive) | 89.3% (inactive) | -2.81% (inactive) | 92.1 | 89.3 | 2.34% (inactive) | -1.15% (inactive) | -14.7% (inactive) | -4.66% (inactive) | 0.12% (inactive) | 92.3% (inactive) | 97.5% (inactive) | 1.01% (inactive) | 0.21% (inactive) |
| CCN(CC)C(=O)C1CCCN(c2ncnc3c2cnn3-c2ccc(Cl)cc2)C1 (stereo not drawn) | 94.5 | 96.5% (inactive) | 94.5% (inactive) | 49.2% (inactive) | 86.1% (inactive) | 2.38% (inactive) | 83.7 | 86.1 | -4.4% (inactive) | -2.17% (inactive) | -7.13% (inactive) | 5.38% (inactive) | 3.1% (inactive) | 66% (inactive) | 69.7% (inactive) | 0.62% (inactive) | -2.04% (inactive) |
| O=C(CSc1nnc2ccccn12)c1ccccc1 | 99 | 88% (inactive) | 99% (inactive) | 88.8% (inactive) | 94.5% (inactive) | 14.1% (inactive) | 80.3 | 94.5 | -4.27% (inactive) | -3.44% (inactive) | -13.8% (inactive) | -10.6% (inactive) | 0.47% (inactive) | 109% (inactive) | 102% (inactive) | 1.23% (inactive) | 2.3% (inactive) |
| c1ccc(C2(Cn3ccc4ccccc43)OCCO2)cc1 | 89 | 104% (inactive) | 89% (inactive) | 93.7% (inactive) | 94.9% (inactive) | 7.87% (inactive) | 87.1 | 94.9 | -0.78% (inactive) | 3.44% (inactive) | -4.05% (inactive) | -10.5% (inactive) | -3.2% (inactive) | 81.6% (inactive) | 81.8% (inactive) | 1.63% (inactive) | 6.65% (inactive) |
| CCN1CCCC1CNC(=O)c1cc2c(=O)n(C)c3ccccc3c2n1C (stereo not drawn) | 87 | 86.5% (inactive) | 87% (inactive) | 74.7% (inactive) | 87.8% (inactive) | 7.05% (inactive) | 80.8 | 87.8 | -0.4% (inactive) | 15.9% (inactive) | -1.93% (inactive) | -3.33% (inactive) | -5.23% (inactive) | 67.5% (inactive) | 66.2% (inactive) | 1.1% (inactive) | 2% (inactive) |
| CCCCN(CC)CCNC(=O)c1cc2c(C)nc3ccccc3c2o1 | 91 | 95.5% (inactive) | 91% (inactive) | 63.6% (inactive) | 85.3% (inactive) | 2.99% (inactive) | 82.4 | 85.3 | -5.73% (inactive) | -4.43% (inactive) | 10% (inactive) | 1.23% (inactive) | -3.49% (inactive) | 75% (inactive) | 84% (inactive) | 0.07% (inactive) | 2.07% (inactive) |
